Shown are actives, neighbours in structure and some others; about 19% of the full set was active somewhere.
DT40 TDP1 CPT – growth inhibition of DT40 Tdp1-/-;hTDP1 cells with camptothecin (screen for TDP1 inhibitors); chicken DT40 Tdp1-/-;hTDP1 cells + 20 nM CPT, ATP luminescence, 48 h; Potency, µM (series often up to 46.2 µM), most hits filed as inhibitors; 12% of 420,000 active; also: nearly all actives have a fitted effect of over 55% in size
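Chicken DT40 Tdp1-/- cells stably complemented with human TDP1 were seeded at 400 cells/well in medium containing 20 nM camptothecin, exposed to pin-transferred compounds, and grown at 37 °C for at least 48 hr. Viability was read as ATP luminescence.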
IL-1B inflam inh – inhibitors of inflammasome signaling (IL-1 beta secretion). activity change, % at 57.5 µM. THP-1 LPS/ATP IL-1B secretion, AlphaLISA, 16 h; stronger effect = lower value. 4.7% of 360,000 active; in the data active = activity change below about -50%; inconclusive = mostly about -30% to -49%
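THP-1 cells pretreated 1 hr with compounds (up to 57.5 uM final), then stimulated with LPS (250 ng/mL final) plus ATP (1.25 mM final); secreted IL-1B measured by AlphaLISA after 16 hr, decreased signal indicating inhibition.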
MCF10A rerep – DNA re-replication induction in MCF 10a cells. MCF 10A DNA re-replication, Hoechst nuclear intensity, 48 h. Potency, µM (top dose mostly 46.1 µM), hits mostly activators. 2.9% of 350,000 active. AID 624296; also: nearly all actives have a fitted effect of over 50% in size
Chronic BCR inh – blocks chronic active B-cell receptor signaling. Potency, µM (titrated, usually from 46.1 µM), usual class: inhibitors. AID 493014. 0.05% of 340,000 active. ABC-DLBCL IkBa-CBG/CBR reporter, luminescence ratio, 4 h; active = well fitted inhibition curve with a large enough effect in the signal ratio, with a control signal flat, not every such curve was filed as active; inconclusive = small, poorly fitted or top-dose-only effect, or effect the other way, or a change in a side signal; the % refers to the signal ratio
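TMD8 human ABC-DLBCL cells with doxycycline-inducible IκBα–green luciferase fusion and unfused red luciferase, in 0.5% FBS medium; compounds up to 46 uM, 4 h at 37C. Green/red luminescence ratio, filter-overlap corrected, fitted to concentration-response curves.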
TDP1 cell noCPT – qHTS for Inhibitors of human tyrosyl-DNA phosphodiesterase 1 (TDP1): qHTS in cells in absence of CPT; 15% of 420,000 active; Potency, µM (titrated, usually from 46.2 µM), actives largely listed as inhibitors; DT40 Tdp1-/- hTDP1 cells, no CPT, ATP luminescence, 48 h; also: nearly all actives have a fitted effect of over 55% in size
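No-CPT arm: Tdp1-/-;hTDP1 DT40 cells (400/well) plus compounds, incubated ≥48 hr at 37 °C. Readout CellTiter-Glo luminescence.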
SW480 rerep – induces DNA re-replication in SW480 colon adenocarcinoma cells; SW480 DNA re-replication, Hoechst DNA content imaging, 48 h; Potency, µM (doses to about 46.1 µM), hits mostly activators; 1.8% of 340,000 active; AID 624297; also: nearly all actives have a fitted effect of over 55% in size
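Compounds, transferred as 23 nL by pin tool, were incubated with cells for 48 hr; DNA content per nucleus was then quantified by Hoechst staining and fluorescence plate imaging.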
Numbers stand for hits; n = inactive; u = inconclusive; x = not tested or not shown; [ ] = another dose, or the depositor's remark. Unless noted, calls follow the shape of the dose curve; as a rule, active = well fitted curve in the direction sought with a large enough effect; inconclusive = small, poorly fitted or top-dose-only effect, or another doubt; inactive = no such curve, though single readings can be large; an effect the other way counts as inactive or inconclusive.

SMILES	DT40 TDP1 CPT	IL-1B inflam inh	MCF10A rerep	Chronic BCR inh	TDP1 cell noCPT	SW480 rerep
Cc1ccc(Cl)cc1NC(=O)c1cccc(NC(=O)N2CCSc3ncccc32)c1	n	x	x	x	n	x
Cc1ccc(C)c(S(=O)(=O)N2CCCC2CNC(=O)C(=O)NCc2ccco2)c1 (configuration not stated)	u	n	n	n	u	n
CCC(=O)c1ccc(N2CCN(C(=O)c3ccc(Br)cc3)CC2)c(F)c1	21µM	n	n	u	10µM	n
Cc1ccc2[nH]c(=O)c(CN(Cc3cccnc3)Cc3nnnn3CCN3CCOCC3)cc2c1	u	n	n	u	21µM	n
Cc1ccc2nc(Cl)c(/C=N/Nc3nc(C)cc(C)n3)c(=O)n2c1	u	-97.2	u	u	u	u
COc1cc(C(=O)NCC(=O)NNC(=O)C2COc3ccccc3O2)cc(OC)c1OC (configuration not stated)	n	n	n	n	n	n
c1ccc(-c2nnc3sc(CN4CCc5ccccc54)cn23)cc1	21µM	n	n	n	u	n
Cc1ccc(NC(=O)c2cc(S(=O)(=O)N3CCc4ccccc43)cn2C)c(Cl)c1	u	x	x	x	12µM	x
CCOc1ccc(N(CC(=O)NCCSCc2ccco2)S(=O)(=O)c2ccc(F)cc2)cc1	u	n	n	n	21µM	n
CCC1CO/C(=C(\C(Cl)=C(Cl)Cl)[N+](=O)[O-])N1 (configuration not stated)	n	-61	n	n	n	n
CCSC1(SCC)N=C(N)C2(C#N)C(c3ccccc3)NC(C)=C(C)C12C#N (configuration not stated)	n	n	n	n	n	n
COc1ccc(NC(=O)CSC2CC(=O)N(c3ccc4c(c3)OCCO4)C2=O)cc1 (configuration not stated)	21µM	n	n	u	23µM	n
C=C1CCC2[C@](C)(CO[C@@H]3O[C@H](CO)[C@@H](O)[C@H](O)[C@H]3O)CCC[C@@]2(C)[C@@H]1CCC1=CCOC1=O (some centres not stated)	n	n	n	n	u	n
O=[N+]([O-])c1ccc2[nH]c(O)c(N=Nc3ccc(F)cc3)c2c1	n	n	u	n	n	u
OC(c1ccc(F)cc1)c1nc(-c2ccncc2)cs1 (configuration not stated)	7.3µM	n	x	x	7.3µM	x
COc1ccccc1N(CC(=O)NCCSCc1ccc(C)cc1)S(=O)(=O)c1ccccc1	u	n	n	u	u	n
Cc1cc(C)c2c(N)c(C(=O)c3ccc(Cl)c(Cl)c3)sc2n1	u	n	n	u	u	n
COc1ccccc1C(=O)Nc1ccc2c(c1)CCCN2C(=O)c1cccs1	u	u	u	n	20.6µM	n
Cc1nn(-c2ccccc2)c(C)c1NC(=O)COc1cc(F)ccc1[N+](=O)[O-]	u	n	n	n	u	n
Cc1c(Cl)cccc1NC(=O)CSc1nc(=O)[nH]c2c1CCC2	n	x	x	n	n	x
COc1ccc(/C=N\NC(=O)C2COc3ccccc3O2)cc1O (configuration not stated)	15µM	n	u	n	u	n
CCOC(=O)CSc1nc2cc(OC)ccc2cc1C#N	16µM	n	u	n	23µM	n
O=C(NCc1ccc(F)cc1)c1cccc2c1C(=O)c1ccc(N3CCC(Cc4ccccc4)CC3)cc1S2(=O)=O	u	n	u	u	u	n
COc1cc(/C=N/NC(=O)C2COc3ccccc3O2)ccc1O (configuration not stated)	n	n	n	n	n	n
CC(=O)c1ccc(N2CCN(C(=S)Nc3ccc(Oc4ccccc4)cc3)CC2)cc1	u	-66	u	n	7.3µM	n
SMILES	DT40 TDP1 CPT	IL-1B inflam inh	MCF10A rerep	Chronic BCR inh	TDP1 cell noCPT	SW480 rerep
COc1ccc(-c2cc(C(=O)Nc3ccc(S(=O)(=O)Nc4onc(C)c4C)cc3)c3ccccc3n2)cc1	n	n	u	n	n	n
c1ccc(CN2CCC3CC2c2cc(N4CCCCC4)ccc23)cc1 (configuration not stated)	u	n	x	x	u	x
CCN1CCN(CC(=O)Nc2cc(S(=O)(=O)N(CC)c3ccccc3)ccc2Cl)CC1	u	u	21µM	n	u	u
Cc1nn(S(=O)(=O)c2ccc(F)cc2)c(C)c1S(=O)(=O)N1CCOCC1	n	n	n	n	n	n
Cc1ccc(C(=O)Nc2c(C)nc3ccccn3c2=O)cc1	n	x	x	x	n	x
CCN1CCN(CCC(=O)Nc2ccccc2C)CC1	u	n	n	n	u	n
Cc1ccsc1C(=O)Nc1ccc(O)c(-c2nc3ccccc3s2)c1	u	n	u	n	n	n
CN1/C(=C\C(=O)c2cccc(S(=O)(=O)N3CCCCC3)c2)C(C)(C)c2ccccc21	u	n	u	n	u	u
O=C(CCC1CCCN(C(=O)c2ccc3cc[nH]c3c2)C1)N1CCN(c2ccccn2)CC1 (configuration not stated)	16µM	n	n	n	u	n
Nc1nc[nH]c(=O)c1N	n	x	x	x	n	x
C=C(C)C1CC=C(C)/C(=N/NC(=O)CCC(=O)Nc2ccccc2Cl)C1 (configuration not stated)	u	n	n	n	u	n
COc1ccc(-c2cccc(NS(=O)(=O)c3ccc(C)s3)c2)nn1	15µM	x	x	x	16µM	x
CCOc1nc(Nc2cc(Cl)ccc2OC)nc(OCC)n1	21µM	n	n	n	u	n
COc1ccc2c(c1)CC(C(=O)Nc1ccc(Br)c(C)c1)CO2 (configuration not stated)	n	x	x	x	u	x
O=C(C1=C[C@@H](c2ccccc2)C[C@@H](OCCCCO)O1)N1CCN(Cc2ccc3c(c2)OCO3)CC1	u	n	n	n	u	n
O=C(CN(Cc1ccc(Cl)cc1)C(=O)CNS(=O)(=O)c1ccc(F)cc1)NCC1CCCO1 (configuration not stated)	n	n	n	n	n	n
O=C(NCC(c1ccc(Cl)cc1)N1CCCCC1)c1ccccc1 (configuration not stated)	13µM	x	x	x	15µM	x
Cc1nc2ccccc2nc1/C=C/c1ccc(N(C)C)cc1	0.501µM	x	x	x	0.501µM	x
CCc1cc(=O)[nH]c(SCc2nc(-c3ccc(C(F)(F)F)cc3)no2)n1	23µM	x	x	x	16µM	x
Cc1ccc(OCC(=O)Nc2nnc(S(=O)(=O)N3c4ccccc4CC3C)s2)cc1 (configuration not stated)	u	x	x	x	n	x

Source: PubChem BioAssay (National Center for Advancing Translational Sciences (NCATS))
